Reference: PubChem BioAssay (NCI)
The panel holds about 83,000 compounds, 20% with a hit somewhere; the sample as a whole holds those more often.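 Interpretation: 100, growth as untreated; towards 0, rising growth inhibition; 0, no net growth; 0 to -100, cell death. Compounds scoring below 10 were considered active.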 Calls of active or inactive are those of the source.

Columns and labels:
Experiment in all cases: NCI-60 one-dose screen, 48 h (100 = growth as untreated, 0 = no growth, -100 = all killed)
Conditions in all cases: 10 µM unless noted
BT-549 breast = test system: BT-549 breast
MDA-MB-435 melanoma = test system: MDA-MB-435 melanoma
SW-620 colon = test system: SW-620 colon
MCF7 breast = test system: MCF7 breast
HCT-116 colon = test system: HCT-116 colon
HCC-2998 colon = test system: HCC-2998 colon
KM12 colon = test system: KM12 colon

Measured: growth

CCOCCc1c(O)nc(SC)[nH]c1=O
inactive: BT-549 breast 110% | MDA-MB-435 melanoma 120% | SW-620 colon 90.9% | MCF7 breast 99.7% | HCT-116 colon 100% | HCC-2998 colon 39.4% | KM12 colon 101%

Cc1cnc(SCc2ccc(Cl)cc2)[nH]c1=S
inactive: BT-549 breast 108% | MDA-MB-435 melanoma 104% | SW-620 colon 111% | MCF7 breast 95.6% | HCT-116 colon 101% | HCC-2998 colon 108% | KM12 colon 96.3%

CN(C)CSc1nc2ccccc2s1
inactive: BT-549 breast 81.1% | MDA-MB-435 melanoma 99.9% | SW-620 colon 104% | MCF7 breast 87.3% | HCT-116 colon 89.7% | HCC-2998 colon 97.7% | KM12 colon 98.3%

CC(=O)OC[C@]12CC[C@@H](c3cn(Cc4ccc(Cn5cc([C@@H]6CC[C@]7(COC(C)=O)CC[C@]8(C)[C@H](CC[C@@H]9[C@@]%10(C)CC[C@H](OC(C)=O)C(C)(C)[C@@H]%10CC[C@]98C)[C@@H]67)nn5)cc4)nn3)[C@@H]1[C@H]1CC[C@@H]3[C@@]4(C)CC[C@H](OC(C)=O)C(C)(C)[C@@H]4CC[C@@]3(C)[C@]1(C)CC2
inactive: BT-549 breast 91.4% | MDA-MB-435 melanoma 105% | SW-620 colon 106% | MCF7 breast 92.1% | HCT-116 colon 109% | HCC-2998 colon 104% | KM12 colon 106%

N#CC1C(c2ccc(Cl)cc2)=Nc2c(c(-c3ccccc3)nn2-c2ccccc2)C12C(=O)Nc1ccc(Cl)cc12 (centres undefined)
inactive: BT-549 breast 50% | MDA-MB-435 melanoma 34.5% | SW-620 colon 42.1% | MCF7 breast 28.4% | HCT-116 colon 26.2% | HCC-2998 colon 55.2% | KM12 colon 26.1%

CCOCc1nc2ccccc2c(=O)[nH]1
inactive: BT-549 breast 106% | MDA-MB-435 melanoma 103% | SW-620 colon 97.1% | MCF7 breast 94.9% | HCT-116 colon 98% | HCC-2998 colon 105% | KM12 colon 103%

CCOC(=O)/C(=C/c1c(-c2ccccc2)[nH]c2ccccc12)C(=O)c1ccc(Cl)cc1
inactive: BT-549 breast 64.7% | SW-620 colon 45.4% | MCF7 breast 28.4% | HCT-116 colon 14% | HCC-2998 colon 67.1% | KM12 colon 18.6%
active: MDA-MB-435 melanoma 9.31%

O=C1NN(c2ccccc2)C(c2ccc3c(c2)OCO3)N2CCC[C@@H]12 (some centres undefined)
inactive: BT-549 breast 114% | MDA-MB-435 melanoma 105% | SW-620 colon 105% | MCF7 breast 87.5% | HCT-116 colon 94.3% | HCC-2998 colon 82.2% | KM12 colon 98.8%

COC(=O)c1ccc2c(c1)n(Cc1ccc3ccccc3c1)c[n+]2Cc1ccc2ccccc2c1
inactive: BT-549 breast 56.7% | SW-620 colon 37.6% | MCF7 breast 29.2% | HCT-116 colon 32% | HCC-2998 colon 33.9%
active: MDA-MB-435 melanoma 4.2% | KM12 colon -8.69%

COc1cc(C2=NN(c3ccccc3)C(c3cccc(Nc4ccnc5cc(C(F)(F)F)ccc45)c3)C2)cc(OC)c1OC (centres undefined)
inactive: BT-549 breast 114% | MDA-MB-435 melanoma 104% | SW-620 colon 94.8% | MCF7 breast 80.6% | HCT-116 colon 89.7% | HCC-2998 colon 90% | KM12 colon 88.1%

COc1ccc(C2C(c3ccccc3)C(=O)N2c2cc(OC)c(OC)c(OC)c2)cc1I (centres undefined)
inactive: BT-549 breast 12% | SW-620 colon 23.7% | HCC-2998 colon 31.8% | KM12 colon 15.3%
active: MDA-MB-435 melanoma 2.2% | MCF7 breast 8.53% | HCT-116 colon 3.14%

COc1cc2c(Nc3ccc(NC(=O)Nc4ccc(Cl)c(C(F)(F)F)c4)c(Cl)c3)ncnc2cc1OCCCN1CCN(C)CC1
inactive: BT-549 breast 21.6% | HCC-2998 colon 20.2%
active: MDA-MB-435 melanoma -71.2% | SW-620 colon -85.4% | MCF7 breast -77.4% | HCT-116 colon -73.2% | KM12 colon -55.1%
